# “And” between values parts separate entries of the source, which are not always exact repeats. Equal values may be shown once. Results filed as inconclusive are left out. A call without a number means that no potency is given here. The source made the active and inactive calls. Calls follow the shape of the full dose curve.
# Key:
# [1] = Cytotoxicity counterscreen for inhibitors of SARS-CoV-2 cell entry (AID 1645845); also: nearly all actives have a fitted effect of over 50% in size
# Summary of the method: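 Counterscreen run in the same HEK293-ACE2 line as the pseudotyped-particle entry assay, without particles. Viability after 48 h at 37 C was read as ATP luminescence, scaled between cell-containing and cell-free wells.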
# [2] = Primary qHTS to identify inhibitors of SARS-CoV-2 cell entry (AID 1645846); settings: activity change, negative = inhibition: at 57.1 µM (top of the series) unless noted; also: nearly all actives have a fitted effect of over 45% in size
# Summary of the method: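 Inhibition of spike-mediated entry was scored in human ACE2-transfected Expi293F cells. Particles were MLV-pseudotyped with Wuhan-Hu-1 S carrying a 19-aa C-terminal deletion; signal was luciferase after two days, scaled between spike PP and fusion-protein-free PP.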
# Potency is read from the fitted curve at half-maximal effect.
compound,measurement,setting,value
O=C(OCC(COC(=O)c1cccnc1)(COC(=O)c1cccnc1)COC(=O)c1cccnc1)c1cccnc1,Potency,[1],inactive
same,"activity change, negative = inhibition",[2],-26.9%
C[N+]12CCC(CC1)C(OC(=O)C(O)(c1ccccc1)c1ccccc1)C2 (centres undefined),Potency,[1],inactive
same,Potency,[2],inactive
CCCc1nc(C)c2c(=O)[nH]c(-c3cc(S(=O)(=O)N4CCN(CC)CC4)ccc3OCC)nn12,Potency,[1],inactive
same,"activity change, negative = inhibition",[2],-31% and -14%
O=Cc1ccccc1C=O,Potency,[1],inactive
same,"activity change, negative = inhibition",[2],-7.57%
CCOCCn1c(N2CCCN(C)CC2)nc2ccccc21,Potency,[1],inactive
same,"activity change, negative = inhibition",[2],-36.1%
COc1ccc2c(c1)c(CC(=O)OCC(=O)O)c(C)n2C(=O)c1ccc(Cl)cc1,Potency,[1],inactive
same,Potency,[2],inactive
COC(=O)C1=C(C)NC(C)=C(C(=O)OCCN2CCN(C(c3ccccc3)c3ccccc3)CC2)C1c1cccc([N+](=O)[O-])c1 (centres undefined),Potency,[1],inactive
same,Potency,[2],17.8 µM (active)
CCN(CC)C(=O)C1CN2CCc3cc(OC)c(OC)cc3C2CC1OC(C)=O (centres undefined),Potency,[1],inactive
same,Potency,[2],inactive
CCOC(=O)[C@H](CCc1ccccc1)N[C@H]1CCc2ccccc2N(CC(=O)O)C1=O,Potency,[1],inactive
same,"activity change, negative = inhibition",[2],-24.9%
CN(C)CCCN1c2ccccc2Sc2ccccc21,Potency,[1],inactive
same,Potency,[2],14.1 µM (active)
CCOc1ccc(C(=O)OCCN(CC)CC)cc1,Potency,[1],inactive
same,"activity change, negative = inhibition",[2],-1.6%
CC(=O)N[C@H]1[C@H]([C@H](O)[C@H](O)CO)OC(C(=O)O)=C[C@@H]1N=C(N)N,Potency,[1],inactive
same,"activity change, negative = inhibition",[2],-0.176%
CNC(=O)c1c(I)c(NC(=O)CCCCC(=O)Nc2c(I)c(C(=O)O)c(I)c(C(=O)NC)c2I)c(I)c(C(=O)O)c1I,Potency,[1],inactive
same,Potency,[2],inactive
OC(CCCN1CCCCC1)(c1ccccc1)c1ccccc1,Potency,[1],inactive
same,"activity change, negative = inhibition",[2],-24.7%
CO/N=C(/C(=O)N[C@@H]1C(=O)N2C(C(=O)O)=C(Cn3nnc(C)n3)CS[C@H]12)c1csc(N)n1,Potency,[1],inactive
same,Potency,[2],inactive
CCN1CCN(c2cc(-c3ccc(F)cc3)c3c(n2)CCCCCC3)CC1,Potency,[1],inactive
same,Potency,[2],inactive
Cc1cccc(N(C)C(=S)Oc2ccc3ccccc3c2)c1,Potency,[1],inactive
same,"activity change, negative = inhibition",[2],-10.5% and -29.1%
CC(=O)N(CC(=O)N(C)C)c1ccccc1,Potency,[1],inactive
same,Potency,[2],inactive
CCOc1c(N2CCOCC2)cnn(C)c1=O,Potency,[1],inactive
same,Potency,[2],inactive
Cc1cccc(N(C)C(=S)Oc2ccc3c(c2)C2CCC3C2)c1 (centres undefined),Potency,[1],inactive
same,Potency,[2],inactive
CCCCC(=O)O[C@]1(C(=O)CO)[C@@H](C)C[C@H]2[C@@H]3CCC4=CC(=O)C=C[C@]4(C)[C@@]3(F)[C@@H](O)C[C@@]21C,Potency,[1],inactive
same,Potency,[2],inactive
COC(=O)C1=C(C)NC(C)=C(C(=O)OCCCN2CCC(c3ccccc3)(c3ccccc3)CC2)C1c1cccc([N+](=O)[O-])c1 (centres undefined),Potency,[1],28.2 µM (active)
same,Potency,[2],8.91 µM (active)
CN(C)CCC(c1ccccc1)c1ccccn1 (centres undefined),Potency,[1],inactive
same,"activity change, negative = inhibition",[2],-4.85%
N[C@H]1CN(c2c(F)cc3c(=O)c(C(=O)O)cn(C4C[C@@H]4F)c3c2Cl)CC12CC2 (some centres undefined),Potency,[1],inactive
same,"activity change, negative = inhibition",[2],-17.4%
Nc1ccc(N=Nc2ccccc2)c(N)n1,Potency,[1],inactive
same,Potency,[2],inactive
C=CCc1ccccc1OCC(O)CNC(C)C (centres undefined),Potency,[1],inactive
same,"activity change, negative = inhibition",[2],-22.8%
Cc1[nH]c(C)c(Cl)c(=O)c1Cl,Potency,[1],inactive
same,Potency,[2],inactive
CCCCC[C@H](O)C=C[C@H]1[C@H](O)CC(=O)[C@H]1CC=CCCCC(=O)O,Potency,[1],inactive
same,Potency,[2],inactive
OCCN1CCN(CCCN2c3ccccc3C=Cc3ccccc32)CC1,Potency,[1],inactive
same,"activity change, negative = inhibition",[2],-17.2%
COc1ccccc1N1CCN(CC(O)COc2cccc3ccccc23)CC1 (centres undefined),Potency,[1],inactive
same,"activity change, negative = inhibition",[2],-24.9% and -27.1%
Oc1cc(O)c2c(c1)O[C@H](c1ccc(O)c(O)c1)[C@H](O)C2,Potency,[1],inactive
same,"activity change, negative = inhibition",[2],-5.55%
NC(N)=NCCC[C@H](N)C(=O)O,outcome,[1],inactive [at 5.25 µM]
same,outcome,[2],inactive [at 5.25 µM]
